The values below come from PubChem BioAssay (NCATS).

Results filed as inconclusive are left out. A call without a number means that no potency is given here. Calls of active or inactive are those of the source. Calls come from the whole dose curve; as a rule, active = well fitted inhibition curve with a large enough effect; inconclusive = small, poorly fitted or top-dose-only effect; inactive = flat fitted curve, though single readings scatter.
Potency is the fitted concentration of half-maximal effect.

A short description of this test: P-glycoprotein substrates identified in KB-8-5-11 adenocarcinoma cell line, qHTS therapeutic library screen (AID 1346987). Note: nearly all actives have a fitted effect of over 65% in size. The conditions noted are these: KB-8-5-11 (P-gp overexpressing) viability, CellTiter-Glo, 72 h; series mostly up to 44.5 µM. The method, boiled down: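 KB-8-5-11: colchicine-selected sub-line of KB-3-1 over-expressing P-gp; assay medium lacked colchicine. 72 h drug exposure at 37 degree C, CellTiter-Glo.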
For `C[C@H]1C[C@@H]2[C@H]([C@@H](O)C[C@@]3(C)[C@H]2CC[C@]3(O)C(=O)COC(=O)CCC(=O)O)[C@@]2(C)C=CC(=O)C=C12`, the Potency entry is “inactive”. Still for that read-out and setting: with `CC(C)(C)NC(=O)[C@H]1CC[C@H]2[C@@H]3CC[C@H]4NC(=O)CC[C@]4(C)[C@H]3CC[C@]12C` the entry was “inactive”; with `COc1c(CCC(=O)O)cccc1O[C@@H]1O[C@H](CO)[C@@H](O)[C@H](O)[C@H]1O`, “inactive”. Same read-out and setting: with `CC(O)C(C)n1ncn(-c2ccc(N3CCN(c4ccc(OCC5COC(Cn6cncn6)(c6ccc(Cl)cc6Cl)O5)cc4)CC3)cc2)c1=O` (configuration not stated) the figure was 14.6 µM (active). Same read-out and setting: to `CC(NCCCc1cccc(C(F)(F)F)c1)c1cccc2ccccc12` (configuration not stated) belongs “inactive”; to `COc1cccc(-c2cc(F)ccc2C2Cc3nc(N)nc(C)c3C(=O)N2)n1` (configuration not stated), 0.0259 µM (active). On to `COc1ccc2nc3n[nH]c(C)c3c(NCCOCCO)c2c1`, for which the Potency entry is “inactive”. The same measure, in the same setting: with `CCCC(CCC)C(N)=O` the entry was “inactive”; with `CC[C@@H](C)[C@@H]1OC2(C=C[C@H]1C)C[C@@H]1C[C@H](C/C=C(\C)[C@H](O[C@H]3C[C@H](OC)[C@H](O[C@H]4C[C@H](OC)[C@H](NC(C)=O)[C@H](C)O4)[C@H](C)O3)[C@H](C)/C=C/C=C3\CO[C@H]4[C@H](O)C(C)=C[C@@H](C(=O)O1)[C@@]34O)O2` (some centres not stated), 10.1 µM (active); with `O=C(Nc1cc(C(F)(F)F)cc(C(F)(F)F)c1)c1cnc(Cl)nc1C(F)(F)F`, 16.4 µM (active). In the case of `CC1(C)C2CC[C@]3(C)[C@H](C(=O)C=C4[C@@H]5C[C@@](C)(C(=O)O)CC[C@]5(C)CC[C@]43C)[C@@]2(C)CC[C@@H]1O[C@H]1O[C@H](C(=O)O)[C@@H](O)[C@H](O)[C@H]1O[C@@H]1O[C@H](C(=O)O)[C@@H](O)[C@H](O)[C@H]1O` (some centres not stated), the Potency result was “inactive”.

Consider `CCOC(=O)COc1ccc2c(=O)cc(-c3ccccc3)oc2c1`, for which the Potency entry was “inactive”. The same measure, in the same setting: to `C[C@@]12C(=O)N(c3ccc(C(=O)Nc4cccc5cccnc45)cc3)C(=O)[C@@H]1[C@@H]1C=C[C@H]2C1` belongs “inactive”. Same read-out and setting: to `O=S(O)CO` belongs “inactive”; to `COc1cc(/C=N\NC(=O)c2ccc3c(c2)OCO3)ccc1OCc1ccccc1`, “inactive”; to `Nc1ncnc(Nc2ccc(Cl)cc2)n1`, “inactive”. Still for that read-out and setting: with `CC1=C2C[C@@]3(C)C(CCC[C@@H]3C)C(O)C2OC1=O` (some centres not stated) the entry was “inactive”; with `CC(C)(C)c1ccc2c(c1)CC[C@H]2NC(=O)Nc1cccc2[nH]ncc12`, “inactive”.

Turning to `CCC(C(C)O)n1ncn(-c2ccc(N3CCN(c4ccc(OCC5COC(Cn6cncn6)(c6ccc(F)cc6F)C5)cc4)CC3)cc2)c1=O` (configuration not stated), the Potency was 18.4 µM (active). Turning to `COc1ccc(C2(CNC(=O)c3ccc(NC(=O)c4ccco4)cc3)CCOCC2)cc1`, the Potency result was “inactive”. Regarding `N#Cc1ccnc(Nc2cc(C3CCN(C4COC4)CC3)cc(N3CCC(F)(F)C3)n2)c1`, the Potency was 16.4 µM (active).

For `CC[N+]1(C/C2=C/CCCCCC2)CCC(NC(=O)C2c3cc(Cl)ccc3Oc3ccc(Cl)cc32)CC1` (configuration not stated), the Potency result was “inactive”. The same measure, in the same setting: with `O=C(C1CCCCC1)N(CCN1CCN(c2ccccc2O)CC1)c1ccccn1` the entry was “inactive”; with `O=C(NC[C@H]1CN(c2ccc(N3CCOCC3=O)cc2)C(=O)O1)c1ccc(Cl)s1`, “inactive”. Take `O=C(c1ccccc1)c1c(O)cc(O)cc1O[C@@H]1O[C@H](CO)[C@@H](O)[C@H](O)[C@H]1O`: the Potency result was “inactive”. Still for that read-out and setting: with `Cc1cc(C(=O)Nc2cc(Oc3ccc4nc(NC(=O)C5CC5)cn4n3)ccc2C)n(C)n1` the figure was 9.2 µM (active).

For `CS(=O)(=O)Nc1cc2occ(NC=O)c(=O)c2cc1Oc1ccccc1`, the Potency entry was “inactive”. Same read-out and setting: with `CC(C)S(=O)(=O)Nc1ccc(F)c(C(=O)c2c[nH]c3ncc(-c4cccnc4)cc23)c1F` the entry was “inactive”; with `COc1cc(C(=O)O)ccc1NC(=O)C1NC(CC(C)(C)C)C(C#N)(c2ccc(Cl)cc2F)C1c1cccc(Cl)c1F` (configuration not stated), “inactive”. Turning to `Cc1cc(F)ccc1-c1nc(NCCN=C(N)NC#N)nc2c1ccc(=O)n2-c1c(F)cccc1F`, the Potency entry was “inactive”.

`O=C(c1cc(Cc2n[nH]c(=O)c3ccccc23)ccc1F)N1CCCNCC1`: the Potency result was “inactive”. Regarding `CC(=O)O[C@@H]1C[C@]2(C)[C@@]3(CCC4[C@@]5(C)CC[C@H](O[C@@H]6O[C@H](C(=O)O)[C@@H](O)[C@H](OC7OC(CO)C(O)C(O)[C@H]7O[C@@H]7O[C@@H](C)[C@H](O)[C@@H](O)[C@H]7O[C@@H]7OC[C@](O)(CO)[C@H]7O)[C@H]6OC6OC(CO)C(O)C(O)C6O)C(C)(C)C5CC[C@]42C)OC[C@@]12CCC(C)(C)CC23` (some centres not stated), the activity change, negative = cytotoxicity is -11.3% [at 9.29 µM] (inactive).
